Assay results reported in the OligoGym collection.

Target: ARF4
Experiment: pooled miR-30 sensor sort-seq; sequence = guide strand
Settings: shRNA
Further: reference of the scale not given here.

Sequence	sensor-assay potency score (higher = more potent)
ATCTTGACCACCAACATCCCAT	-0.565
TAGCATTTGGCAAATCCTGTTT	-0.434
AATTTTGTTGTAACAAGCCTAG	-0.535
TACCACAAAAATAAGACCCTGG	0.855
TTTTCTGCAGCTCATCTGCTAC	-0.921

Target: ARHGAP18
Experiment: as above
Settings: shRNA

Sequence	sensor-assay potency score (higher = more potent)
TTATTTACACTCTTGACTCAGC	-0.0105
ATTTGTACTCTTATCTTGCTTT	0.153
TTCTCCATAACTTTGATGGTGG	-0.384
TTCTATCCAATAGTCTTCCATA	-1.16
TTTCTTTTGATTCTCTCTGTTG	-0.646
TTTGCTTCTAGTTCTTGGCAAA	-1.24
TTTGACAACAACCACCTCTTGA	0.34
TAAAAACACAATGCTTTCCTGT	0.106
TTCTCCTTTCTTGAGAGTCTGG	-0.587
TTGGTTTACAATAAACTTGGGA	0.294
TTTATTTACACTCTTGACTCAG	0.18
TTGCACTCGAATCACTCCCTGA	-0.442

Target: ARHGAP21
Experiment: as above
Settings: shRNA

Sequence	sensor-assay potency score (higher = more potent)
TTATTTTTTGAGACCTCGCAGG	-0.693
TTGTTGAGTCACTAGTAGCTGA	-0.152
TATCTGACTTGAATCTAGCTGA	0.41
TTTCATTGCAAACACACACTGC	-0.187
TTCTATTGGATAACAAATCTAC	-0.588
TAAACTGCGACACAGATCCCAC	-0.61
TAAACTATCTAATCTTTCTTGT	0.258
TTTAGTATCATTGTGACACTGT	0.875
TAAATCTGAAGTACCAGCGTTT	0.202
TAGACTTCCACTATCTGACTTG	0.173
TTAAACTATCTAATCTTTCTTG	0.206
TTGTATATCAATATCAGCCATT	-0.872

Target: ARHGAP30
Experiment: as above
Settings: shRNA

Sequence	sensor-assay potency score (higher = more potent)
TTATTCTGAGACATTGACCTTC	0.266
TTAATCTGGATTTAAAAGGGAC	-0.482
AAGAGGATCGAGAAGCTCGGGA	-0.319
TTGACCTTCACTAGAGTGGGAC	-0.00464
TGAATCTTGCTACACATTGCAC	-1.12
TTGTGTCGGAGACAAGTTCAGG	-1.32
TCTTGCTACACATTGCACTGGG	0.852
TAGGTCATCATAGGCACTCAGG	-1.26
TGCACAGCTCTTTAGCACCTGG	-0.978
TTTGGCACAGTCAACCTCCAGG	-0.36
TAGAGTTGGGCACTACAGCTGC	-0.34
